High-throughput results deposited in PubChem BioAssay by Broad Institute.
Only some compounds are listed: those with a hit (about 7.8% of all), similar ones and a draw of the others.
NOMO-1 viab: STK33 inhibitor candidate reducing NOMO-1 cell viability | NOMO-1 AML viability, CellTiter-Glo luminescence, 72 h | inhibition, % (test concentration not listed) | 37,000 tested, 7.5% active | AID 2330; in the data active = inhibition above about 80%; inconclusive = no clear call, values can overlap the other calls
Shh pathway inh: blocks Sonic Hedgehog signaling. 22,000 tested, 2.1% active. Shh-LIGHT2 Gli-luciferase reporter, 30 h. inhibition, % (concentration not given with the values);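 active = mean inhibition across valid replicates above about 65%, limit read from the data; inconclusive = mean under the limit, yet half or more replicates past it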;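 also: pathway switched on by Shh-conditioned medium diluted 1 in 25 in low serum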
MITF inhib: inhibitors of MITF; TRPM1 promoter luciferase, luminescence, 24 h; inhibition, % (concentration not given with the values); 37,000 tested, 0.28% active; in the data active = inhibition above about 85%; inconclusive = no clear call, values can overlap the other calls; inactive = below about 68%;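 also: human melanocyte line stably carrying TRPM1 promoter luciferase reporter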
Large screens that a line does not name were inactive.

COc1ccc(S(=O)(=O)N(C)C[C@@H]2Oc3ccc(NS(=O)(=O)c4cn(C)cn4)cc3C(=O)N([C@@H](C)CO)C[C@H]2C)cc1	none (no result: Shh pathway inh)
COc1cccc2cc(-c3nnc(SCC(=O)Nc4cccc(F)c4)n3C)oc12	none (no result: Shh pathway inh)
C[C@H](CO)N1C[C@H](C)[C@H](CN(C)Cc2ccc(C(=O)Nc3ccccc3N)cc2)Oc2ccc(NC(=O)CCN3CCOCC3)cc2CC1=O	NOMO-1 viab 138 (no result: Shh pathway inh)
CC(C)=CCc1c(O)cc2oc3c(CC=C(C)C)c(O)c(O)c(CC=C(C)C)c3c(=O)c2c1O	Shh pathway inh 102.5 (no result: NOMO-1 viab, MITF inhib)
Nc1c2c(nc3ccccc13)CCCC2	none
O=C(OC1(C#CCN2CCCCC2)CCCCC1)c1ccccc1	NOMO-1 viab 117
O=C(Nc1ccccc1C(=O)N1CCOCC1)C1CCCO1 (configuration not stated)	none (no result: Shh pathway inh)
COc1cccc(OC)c1C(=O)NC(=S)Nc1cccc(-c2nn3c(C)nnc3s2)c1	NOMO-1 viab 122 (no result: Shh pathway inh)
COc1ccc(OCCN2C(=O)CNC2=S)cc1	none
C[C@H](CO)N1C[C@H](C)[C@@H](CN(C)Cc2ccc(-c3ccccc3)cc2)Oc2ccc(NC(=O)C3CCCCC3)cc2C1=O	none (no result: Shh pathway inh)
Cc1ccc(S(=O)(=O)Nc2ccc3c(c2)C(=O)N([C@H](C)CO)C[C@H](C)[C@H](CN(C)Cc2ccc(C(=O)Nc4ccccc4N)cc2)O3)cc1	NOMO-1 viab inconclusive (no result: Shh pathway inh)
C=C1C(=O)O[C@@H]2C[C@H](C)[C@@]3(O)C[C@H](O)[C@@](C)(C[C@@H](OC(=O)C(C)C)[C@@H]12)O3	NOMO-1 viab 118.6
C[C@@H]1CN([C@@H](C)CO)C(=O)c2cc(NC(=O)CCCN(C)C)ccc2O[C@H]1CN(C)S(C)(=O)=O	none
C[C@]12CC[C@@H]3c4ccc(O)cc4CC[C@H]3[C@@H]1CC[C@@H]2O	NOMO-1 viab 87, Shh pathway inh 91
Cc1c(C)c(C)c(C(=O)CCc2cccc(NC(=O)C3CCC3)c2)c(C)c1C	none
C[C@@H]1CN([C@H](C)CO)C(=O)Cc2cc(NC(=O)CCCCCC(=O)Nc3ccccc3N)ccc2O[C@@H]1CN(C)C(=O)Nc1ccc(F)cc1	none (no result: Shh pathway inh)
COc1ccc2nc(Nc3nc(C)c(CCC(C)C)c(=O)[nH]3)nc(C)c2c1	none (no result: Shh pathway inh)
CC(C)NC(=O)N(C)C[C@@H]1Oc2ccc(NC(=O)Nc3ccc(F)cc3)cc2CC(=O)N([C@H](C)CO)C[C@H]1C	none (no result: Shh pathway inh)
CS(=O)(=O)N(CC(=O)Nc1cc(Cl)ccc1Oc1ccccc1)C1CCCCC1	none (no result: Shh pathway inh)
C[C@@H]1CN([C@H](C)CO)C(=O)Cc2cc(NC(=O)CCN3CCOCC3)ccc2O[C@H]1CN(C)Cc1ccc(C(=O)Nc2ccccc2N)cc1	none (no result: Shh pathway inh)
COc1ccc(S(=O)(=O)Nc2ccc3c(c2)CC(=O)N([C@H](C)CO)C[C@H](C)[C@H](CN(C)S(=O)(=O)c2ccc(Cl)cc2)O3)cc1	none
O=C(COc1ccc(S(=O)(=O)N2CCOCC2)cc1)Nc1ccc(Cl)c(C(F)(F)F)c1	NOMO-1 viab 129 (no result: Shh pathway inh)
C[C@@H]1CN([C@@H](C)CO)C(=O)Cc2cc(NC(=O)C3CC3)ccc2O[C@@H]1CN(C)C(=O)Nc1ccc2c(c1)OCO2	none
C[C@@H]1CN([C@H](C)CO)C(=O)c2cccc(NC(=O)Nc3ccc(C(F)(F)F)cc3)c2O[C@@H]1CN(C)Cc1ccncc1	none
Cc1cc(=O)[nH]c(SCCCOc2ccc(C(C)C)c(C)c2)n1	none (no result: Shh pathway inh)
N#Cc1c(C(F)(F)F)cc(-c2cccs2)nc1SCC(=O)Nc1c(F)cccc1F	none (no result: Shh pathway inh)
CC1(C)CC(CC(=O)N2CCOCC2)(c2ccccc2)CCO1 (configuration not stated)	none
C[C@@H]1CN([C@@H](C)CO)C(=O)c2cc(NC(=O)Nc3ccc4c(c3)OCO4)ccc2O[C@H]1CN(C)Cc1ccc(Cl)c(Cl)c1	NOMO-1 viab 94.7
C[C@@H]1CN([C@@H](C)CO)C(=O)c2cccc(NS(=O)(=O)c3ccc(Cl)cc3)c2O[C@@H]1CN(C)Cc1ccc(C(=O)Nc2ccccc2N)cc1	NOMO-1 viab 128 (no result: Shh pathway inh)
O/N=C/c1c(O)c(Br)cc2oc3c(c12)CCCC3	NOMO-1 viab inconclusive
C[C@@H]1CN([C@H](C)CO)C(=O)Cc2cc(N(C)C)ccc2O[C@H]1CN(C)Cc1ccc(C(=O)Nc2ccccc2N)cc1	NOMO-1 viab 126.9 (no result: Shh pathway inh)
O=C(CC1(O)C(=O)N(Cc2ccc(Cl)cc2)c2ccc(Cl)cc21)c1ccc2c(c1)OCCO2 (configuration not stated)	NOMO-1 viab 129 (no result: Shh pathway inh)
COC(=O)CSc1nnc(-c2cccs2)n1-c1ccc(Cl)cc1	NOMO-1 viab 101 (no result: Shh pathway inh)
Cc1ccc(S(=O)(=O)N(C)C[C@@H]2Oc3ccc(NC(=O)CCC(F)(F)F)cc3CC(=O)N([C@H](C)CO)C[C@H]2C)cc1	none
C[C@@H]1CN([C@H](C)CO)C(=O)c2cccc(N(C)C)c2O[C@@H]1CN(C)C(=O)Nc1ccccc1	none
Cc1ccc2c(c1)C(O)(CC(=O)c1ccccc1[N+](=O)[O-])C(=O)N2 (configuration not stated)	none (no result: Shh pathway inh)
COc1ccc(CN2C(=O)C(O)(CC(=O)c3ccc4ccccc4c3)c3ccccc32)cc1OC (configuration not stated)	none (no result: Shh pathway inh)
C[C@H](CO)N1C[C@H](C)[C@H](CN(C)Cc2ccc(C(F)(F)F)cc2)Oc2ccc(NC(=O)Cc3cn(C)c4ccccc34)cc2C1=O	none (no result: Shh pathway inh)
Cc1cc(N(CC(=O)Nc2ccc(F)cc2F)S(C)(=O)=O)ccc1Br	none (no result: Shh pathway inh)
O=C(CC1(O)C(=O)N(Cc2ccccc2)c2ccc(Br)cc21)c1ccco1 (configuration not stated)	NOMO-1 viab 114.1 (no result: Shh pathway inh)
C[C@@H]1CN([C@H](C)CO)C(=O)Cc2cc(NC(=O)Cn3cnnn3)ccc2O[C@@H]1CN(C)C(=O)Nc1ccccc1	none
C[C@H]1O[C@@H](O[C@H]2[C@@H](O)C[C@H](O[C@H]3[C@@H](O)C[C@H](O[C@H]4CC[C@@]5(C)[C@H](CC[C@@H]6[C@@H]5C[C@@H](O)[C@]5(C)[C@@H](C7=CC(=O)OC7)CC[C@]65O)C4)O[C@@H]3C)O[C@@H]2C)C[C@H](O)[C@@H]1O	NOMO-1 viab 120
COc1ccc(NC(=O)Nc2ccc3c(c2)C(=O)N([C@H](C)CO)C[C@H](C)[C@H](CN(C)Cc2ccc(-c4ccccc4)cc2)O3)cc1	none (no result: Shh pathway inh)
Cc1ccccc1OCC(=O)NCC(=O)O	none (no result: Shh pathway inh)
C/C=C(\C)C(=O)OC1C(OC(=O)/C=C(/C)CC(=O)O)C2(CO)C(O)CC3(C)C(=CCC4C5(C)CCC(OC6OC(C(=O)O)C(O)C(OC7OC(C)C(O)C(OC8OC(CO)C(O)C(O)C8O)C7O)C6O)C(C)(C)C5CCC43C)C2CC1(C)C (configuration not stated)	NOMO-1 viab 122, Shh pathway inh 97, MITF inhib 98
C[C@@H]1CN([C@H](C)CO)C(=O)c2cccc(NC(=O)c3ccc(-c4nccs4)cc3)c2O[C@@H]1CN(C)C(=O)NC1CCCCC1	none
CC(=O)N1CCc2cc(NC(=S)NC3CCCCCC3)ccc21	none
O/N=C(\Cn1cncn1)c1ccc(Cl)cc1Cl	none
C[C@@H]1CN([C@@H](C)CO)C(=O)c2cc(N(C)C)ccc2O[C@@H]1CN(C)S(=O)(=O)c1cn(C)cn1	none
C[C@H]1CN([C@@H](C)CO)C(=O)Cc2cc(NC(=O)Nc3ccc4c(c3)OCO4)ccc2O[C@@H]1CN(C)Cc1ccncc1	none
CS(=O)(=O)N(CC(=O)Nc1cccc2ccccc12)c1ccc(Cl)cc1	none (no result: Shh pathway inh)
